About 83,000 compounds went through this panel and 20% of them were active in at least one assay; those are over-represented in the sample as a whole.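 Interpretation: 100, growth as untreated; towards 0, rising growth inhibition; 0, no net growth; 0 to -100, cell death. Compounds scoring below 10 were considered active.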
Key:
Experiment in all cases: NCI-60 one-dose screen, 48 h (100 = growth as untreated, 0 = no growth, -100 = all killed)
[1] = system: MALME-3M melanoma; conditions: 10 µM unless noted
[2] = system: RXF 393 renal; conditions: 10 µM unless noted
[3] = system: SF-295 CNS; conditions: 10 µM unless noted
[4] = system: UACC-257 melanoma; conditions: 10 µM unless noted
[5] = system: HCT-15 colon; conditions: 10 µM
[6] = system: UACC-62 melanoma; conditions: 10 µM unless noted
[7] = system: LOX IMVI melanoma; conditions: 10 µM unless noted
[8] = system: SK-MEL-2 melanoma; conditions: 10 µM unless noted
[9] = system: ACHN renal; conditions: 10 µM unless noted
[10] = system: A498 renal; conditions: 10 µM unless noted
[11] = system: OVCAR-8 ovarian; conditions: 10 µM unless noted
[12] = system: OVCAR-4 ovarian; conditions: 10 µM unless noted
[13] = system: NCI/ADR-RES ovarian; conditions: 10 µM unless noted
[14] = system: T-47D breast; conditions: 10 µM unless noted
[15] = system: BT-549 breast; conditions: 10 µM
[16] = system: HCC-2998 colon; conditions: 10 µM unless noted
[17] = system: K-562 leukemia; conditions: 10 µM unless noted
[18] = system: TK-10 renal; conditions: 10 µM unless noted
[19] = system: HL-60(TB) leukemia; conditions: 10 µM unless noted
[20] = system: MOLT-4 leukemia; conditions: 10 µM

Measured: growth

S=P(Nc1ccccc1)(Nc1ccccc1)c1ccccc1
inactive: [1] 142% | [2] 98.5% | [3] 102% | [4] 102% | [5] 104% | [6] 84.2% | [7] 89.1% | [8] 105% | [9] 102% | [10] 70.6% | [11] 111% | [12] 104% | [13] 88.3% | [14] 87.5% | [15] 101% | [16] 93.6%

CCOCC1(CCc2ccccc2)C(=O)NC(=S)NC1=O
inactive: [17] 105% | [1] 138% | [2] 117% | [3] 111% | [4] 94.5% | [5] 107% | [6] 104% | [7] 94.9% | [8] 103% | [18] 115% | [9] 108% | [10] 96.9% | [19] 99.4% | [20] 91.8% | [11] 107% | [12] 120% | [13] 105% | [14] 99.3% | [15] 105%

O=c1cc[nH]c(=O)o1
inactive: [17] 105% | [1] 95.2% | [2] 114% | [3] 101% | [5] 104% | [6] 99.4% | [7] 97.9% | [8] 93.3% | [18] 84.1% | [9] 115% | [10] 114% | [19] 80.2% | [20] 97.4% | [11] 96.6% | [12] 104% | [13] 111% | [14] 96.3% | [15] 102% | [16] 116%
